As a reminder, the inhibition is the relative decrease from the control value, in per cent.

Among all 290,000 compounds or so, about 3,000 (1%) were called active. Cut-off read from the data, not from the text of the source: active = inhibition mostly above about 36% (no sharp cut-off); inactive = mostly below about 34%. The list comes from a sample in which actives are over-represented; it also holds similar structures and randomly drawn compounds.

This assay can be described thus: inhibition of NOD1-driven NF-kB reporter – cell-based, luminescence, uHTS, primary screen (AID 1578).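 Note: HEK-293T reporter cells stimulated with the NOD1 agonist gamma-tri-DAP.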 As to conditions: NOD1-driven NF-kB luciferase reporter cells, at 4 µM, active compounds read high. (In general: Reporter assays use an easily measured gene product as a stand-in for the process of interest.)
As to `C=CCNC(=O)/C(C#N)=C/c1ccc2c(c1)OCCO2`, the inhibition was -33.6% (inactive). As to `Cc1ccc(OCCCCNC2CCCCC2)c(C)c1`, the inhibition was 30.3% (active). As to `CN1CCN(c2ccc(-c3ccc4ccccc4n3)cc2)CC1`, the inhibition was 90.2% (active).

As for `COC(=O)c1ccc(CSc2n[nH]c(-c3ccccc3)n2)o1`, the inhibition was -16.9% (inactive).

Turning to `CC(=O)c1ccc(-n2nncc2C(C)(C)C)cc1`, the inhibition was 60.5% (inactive).

Take `CN(C)CCOc1cccc(Cl)c1`: the inhibition is -12.3% (inactive). To `CCCn1cccc(C(=O)Nc2ccc(OC)cc2)c1=O` belongs -3.2% (inactive); to `COc1cccc(/C=N/N2CCN(C3c4ccccc4-c4ccccc43)CC2)c1O`, -6.4% (inactive); to `CCOC(=O)Cc1csc(NC(=O)c2sc3nc4cc(C)ccc4cc3c2N)n1`, -55.6% (inactive). Turning to `CCOc1ccc2noc3c2c1C(=O)c1ccccc1-3`, the inhibition is -12.5% (inactive). `O=C(c1ccc(Cl)c([N+](=O)[O-])c1)N1CCN(c2ccccn2)CC1`: the inhibition is -1.9% (inactive). With `CCCc1cc(NCCCO)n2c(nc3ccccc32)c1C#N`, the inhibition is -0.5% (inactive).

Turning to `CN(c1cc(=O)n2ccccc2n1)C1CCCCC1`, the inhibition was -27.9% (inactive). For `CC1CCCC(NC(=O)c2ccc(CNc3c(N4CCCC4)c(=O)c3=O)cc2)C1C` (stereo not drawn), the inhibition was -28.2% (inactive). For `O=C1CSc2ccc(S(=O)(=O)CCC(=O)NC3CCCCC3)cc2N1`, the inhibition is -26.4% (inactive). To `Cc1ccc(C(=O)N2CCc3ccccc32)o1` belongs -15.8% (inactive). With `Cc1cccc(N2CCN(c3nc4nonc4nc3N3CCSCC3)CC2)n1`, the inhibition was -22.4% (inactive). `Cc1ccc(C(=O)N2CCCC(C(=O)c3ccc(Oc4ccccc4)cc3)C2)cn1` (stereo not drawn): the inhibition is 61% (active). On to `O=C(C#Cc1ccccc1)c1cccc([N+](=O)[O-])c1`, for which the inhibition was 79.8% (active). Take `CCc1ccc(NC(=O)CN2CCCN(S(=O)(=O)c3ccc(F)cc3)CC2)cc1`: the inhibition is -21.6% (inactive). Turning to `CC1=CC(C)(C)N(C(=O)CN2C(=O)CCC2=O)c2ccc(C)cc21`, the inhibition is -11.3% (inactive). For `Cc1cccc(NS(=O)(=O)c2cccc(C(=O)Nc3cccc(C(=O)O)c3)c2)c1`, the inhibition was -23.8% (inactive). `O=C(CN1CCc2ccccc2C1)Nc1cc(S(=O)(=O)N2CCOCC2)ccc1N1CCOCC1`: the inhibition is -17.8% (inactive).

As for `O=C(CS(=O)(=O)c1ccccc1)NCc1ccc(Cl)cc1`, the inhibition is -44.4% (inactive). For the compound `O=C(CCCn1c(=O)[nH]c2ccccc2c1=O)Nc1ccc(F)cc1`, the inhibition was -2.3% (inactive). Take `Cc1cc(Br)c(S(=O)(=O)NCc2ccncc2)cc1C`: the inhibition was 26% (inactive).

`O=c1c2[nH]c3ccc(F)cc3c2ncn1CCN1CCOCC1`: the inhibition is -10.5% (inactive). Turning to `Cc1cc(NC(=O)CN(C)CCOc2ccccc2)ccc1Br`, the inhibition was 7.6% (inactive).

Turning to `COc1ccc(/C=C/c2ccc3cccc(O)c3n2)cc1Br`, the inhibition was 6.9% (inactive). `O=C(Nc1ccc([N+](=O)[O-])cc1)c1nc[nH]c1C(=O)NC1CCCCC1`: the inhibition is 80.7% (active). For the compound `CC(=O)Nc1nc(C)c(-c2csc(Nc3cccc(C(C)=O)c3)n2)s1`, the inhibition is 3.5% (inactive). In the case of `CCn1cc(CNC(=O)c2ccc(OC3CCN(Cc4ccccn4)CC3)cc2)cn1`, the inhibition was -0.8% (inactive).

Consider `COc1ccc(C(=O)NCc2nnc(SCC(=O)N3CCOCC3)o2)cc1`, for which the inhibition is 37.2% (active). Regarding `CCOC(=O)CNC(=O)c1cc(-c2ccc3c(c2)OCCO3)oc1C`, the inhibition was -24% (inactive). Take `C#CCOn1c(-n2nc(C)cc2C)nc2ccccc2c1=O`: the inhibition is 2.3% (inactive). For `Cc1ccc(CNS(=O)(=O)c2ccc3c(c2)NC(=O)C(C)S3)cc1` (stereo not drawn), the inhibition was 16.1% (inactive).

Take `Cc1ccc(C(=O)COC(=O)CCC(=O)Nc2cc(Cl)ccc2Cl)cc1[N+](=O)[O-]`: the inhibition was 7.9% (inactive). To `Cc1ccccc1OCc1nc2ccccc2c(=O)n1/N=C/c1ccco1` belongs 31.5% (inactive); to `CCOC(=O)C1CCCN(C(=O)CCn2nnnc2CN2CCOCC2)C1` (stereo not drawn), -14.8% (inactive). With `O=C(NCc1cccnc1)c1ccc(-c2ccc(Cl)cc2)o1`, the inhibition is -19.4% (inactive).

Turning to `CCCCCn1c(N)c(C#N)c2nc3ccccc3nc21`, the inhibition is 8.5% (inactive). Turning to `COc1ccc(C(O)c2nc3ccccc3n2C)cc1OC` (stereo not drawn), the inhibition is 33.1% (inactive). `COc1ccc(C=O)cc1OC(=O)N1CCOCC1`: the inhibition was -9.3% (inactive).

Consider `CC1=NN(c2nc(-c3ccccc3)cs2)C(=O)C1`, for which the inhibition was 3.7% (inactive).

In the case of `COC(=O)CC1(C(=O)OC)Oc2ccc(Br)cc2C(=O)N1c1cc(Cl)cc(Cl)c1` (stereo not drawn), the inhibition is -11.1% (inactive). Take `CC1CCCN(c2ncnc3c2cnn3-c2ccc(Cl)cc2)C1` (stereo not drawn): the inhibition was 73.3% (active). For the compound `COc1ccc2c(c1OC)C(=O)OC2`, the inhibition was 33.6% (active). `CCCS(=O)(=O)N1CCC(C(=O)c2cccc(C(F)(F)F)c2)CC1`: the inhibition was -5.7% (inactive). With `O=C(CCN1C(=O)/C(=C\c2cccs2)SC1=S)Nc1ccccn1`, the inhibition is -42% (inactive). To `O=C1NC(=S)S/C1=C\c1ccc2ccccc2c1` belongs 5.2% (inactive). Regarding `O=C1c2ccc(Oc3ccc([N+](=O)[O-])cc3)cc2C(=O)N1CCO`, the inhibition was -16.9% (inactive). Turning to `CSc1cccc(NC(=O)C(=O)NCc2ccccc2)c1`, the inhibition is -4.7% (inactive). Consider `CCn1c(=O)n(CC)c2cc(N3CCCC3)c(NC(=O)c3c(F)cccc3F)cc21`, for which the inhibition was -5.8% (inactive).

For `Cc1ccsc1/C=C/c1ccc2ccccc2n1`, the inhibition is 27.3% (inactive). Regarding `CCOC(=O)c1cccc(NC(=O)/C=C/c2ccc3c(c2)OCO3)c1`, the inhibition is 98% (active). Turning to `N#CCCN(C(=O)Nc1ccc(Cl)cc1)c1ccccc1`, the inhibition was -13% (inactive). For `O=C(CSc1nc2c(cnn2-c2ccc(F)cc2)c(=O)[nH]1)N1CCCc2ccccc21`, the inhibition is 4.3% (inactive). In the case of `c1ccc(CCn2nnnc2C(c2cccs2)N2CCN(Cc3ccc4c(c3)OCO4)CC2)cc1` (stereo not drawn), the inhibition was -12.4% (inactive).

On to `N#C/C(=N\Nc1ccc(Cl)cc1)C(=O)c1ccsc1`, for which the inhibition is 75.6% (active). To `Cn1c(N)c(C(=O)CCl)c(=O)n(Cc2ccccc2)c1=O` belongs 43.7% (inactive). Take `CCOC(=O)/C(C#N)=C/c1c(N2CCCCCC2)nc2ccccn2c1=O`: the inhibition is 0.9% (inactive).

Take `Cc1ccc(/C=N/NC(=S)N2CCOCC2)cc1`: the inhibition is 39.7% (inactive). Take `Cn1c(-c2ccccc2)cnc1SCC(N)=O`: the inhibition was 0.4% (inactive). To `Cc1cccc(-n2c(C)cc(C(=O)NC3CCCCC3)c2C)c1` belongs -17.7% (inactive); to `Cc1nn(Cc2ccc(F)cc2)c(C)c1NC(=O)CCCn1nc([N+](=O)[O-])cc1C`, -34.8% (inactive); to `COc1ccc(C(=O)CN2C(=O)c3ccccc3C2=O)cc1`, -9.8% (inactive). With `COc1ccc(CCNC(=O)CC2SC(=NCCC(C)C)NC2=O)cc1OC` (stereo not drawn), the inhibition is -12.2% (inactive). To `CCOc1cc(Cl)c(NC(=O)CC)cc1OCC` belongs -18.6% (inactive); to `Cn1c(=O)n(/N=C/c2ccccc2)c2ccccc21`, -23.6% (inactive). As for `O=C(CSCC(=O)NC1CC1)Nc1ccc2ccccc2c1`, the inhibition is -5.8% (inactive). With `CC(=O)Nc1cc(ON=C(C)C)cc([N+](=O)[O-])c1`, the inhibition is -34.9% (inactive). Consider `CC(C)CCNC(=O)c1nn(Cc2ccccc2)c(=O)c2ccccc12`, for which the inhibition was -6.4% (inactive). For the compound `Cc1ccc(C(=O)CSc2nnc3ccccn23)c(C)c1`, the inhibition was 18.8% (inactive). Regarding `CCOc1cccc(=O)c2c(C)n(-c3ccc(C(=O)O)cc3)c(C)c12`, the inhibition is -22.7% (inactive).

As to `c1ccc(-c2nnsc2Sc2ccccn2)cc1`, the inhibition is -52.7% (inactive). Turning to `CCN(CC)c1ncnc2ccc(Br)cc12`, the inhibition was 67.5% (active). Regarding `O=C(O)c1ccc(S(=O)(=O)N2CCC(Cc3ccccc3)CC2)cc1`, the inhibition is 2.5% (inactive). For `O=C(CCC(=O)N1CCSc2ccccc21)NCc1cccc(Br)c1`, the inhibition was -27.1% (inactive). To `O=C(CSc1nccn1Cc1ccc(F)cc1)NC1CCCC1` belongs -2.9% (inactive); to `COc1ccc(C(=O)CC(=O)c2ccc(OC)cc2)cc1`, -23.3% (inactive); to `Cc1cc(C)c2c(N)c(C(=O)Nc3ncc(C)s3)sc2n1`, 92.5% (active). For the compound `CCOC(=O)c1sc2ccccc2c1OC(=O)c1ccccc1OC`, the inhibition was 46.4% (inactive).

For the compound `CCCS(=O)(=O)Nc1cc(C(F)(F)F)ccc1OCCOC`, the inhibition was -0.9% (inactive). On to `O=C(Nc1ccccc1)c1cc2ccc3ccccc3c2s1`, for which the inhibition was -10.5% (inactive). On to `Cc1ccc(CSc2nnc3ccc(-c4ccncc4)nn23)cc1`, for which the inhibition is -23.9% (inactive). In the case of `Cc1ccc(C(C)C)c(OCC(O)CN2CC(C)OC(C)C2)c1` (stereo not drawn), the inhibition was 5.4% (inactive). In the case of `O=C(O)C1CCCN(S(=O)(=O)c2ccc(Cl)s2)C1` (stereo not drawn), the inhibition was -19.7% (inactive). To `CN(C)c1ccc(Nc2ncnc3ccc(Br)cc23)cc1` belongs 53.8% (inactive); to `COc1cc(/C=N/NC(=O)C(=O)NCc2cccnc2)cc(OC)c1OC`, -15.5% (inactive).

With `Cc1ccc(S(=O)(=O)c2nc(-c3ccccc3F)oc2N2CC(C)OC(C)C2)cc1` (stereo not drawn), the inhibition was -20% (inactive). Take `CCc1cc(-c2nc(N)ncc2-c2ccc(Br)cc2)c(O)cc1OC`: the inhibition was -5.1% (inactive). The figure for `COc1ccc(CCn2c(C)cc(C(=O)CCl)c2C)cc1OC` is 59.7% (active); for `C/C(=N\N=c1/sc2ccccc2n1C)c1ccccn1` it is -61.2% (inactive); for `O=S(=O)(O)c1ccc(N=NNc2ccc(Br)cc2)cc1` it is -12.1% (inactive). Consider `Cc1cc(C2=NNC(=NC3CC3)SC2)c(C)n1-c1ccccc1`, for which the inhibition was 98.3% (active). `COCCn1c(SCC(=O)NCC2CCCO2)nc2c(c1=O)SCC2` (stereo not drawn): the inhibition was -12.5% (inactive). With `CCOC(=O)c1cnc2ccc(OC)cc2c1NCc1ccccc1`, the inhibition is 3.2% (inactive).

Regarding `CCC(C(=O)NC1CCCC1)N(C(=O)Cn1nnc(-c2ccc(OC)c(OC)c2)n1)c1cccc(O)c1` (stereo not drawn), the inhibition is -30.7% (inactive). `Cc1ccc(N(Cc2cc3ccc(C)cc3[nH]c2=O)C(=O)c2ccco2)cc1`: the inhibition is -4% (inactive). Consider `COCCNC(=S)N1CCOCC1`, for which the inhibition is -13.4% (inactive).

With `O=C(OCc1ccccc1)c1cccnc1Cl`, the inhibition was -18.1% (inactive).

On to `C#CCN1C(=O)C(O)(CC(=O)/C=C/C=C/c2ccccc2)c2ccccc21` (stereo not drawn), for which the inhibition is 57% (active). To `CCOC(=O)c1ccc(NC(=S)NCCc2ccccc2)cc1` belongs 0.7% (inactive).

These data come from PubChem BioAssay AID1578 (Sanford-Burnham Center for Chemical Genomics, 2009).
